p53ts 39C kill: qHTS Screen for Compounds that Selectively Target Cancer Cells with p53 Mutations: Cytotoxicity of p53ts Cells at the Nonpermissive Temperature; H1299-p53A138V viability at 39C, ATP luminescence, 24 h; Potency, µM (highest dose often 46.1 µM), inactives show at the top dose activity change, negative = cell killing, hits mostly cytotoxic; 1.5% of 130,000 active; AID 902, 2007; also: potency is read from the fitted curve at half-maximal effect; % is scaled to controls: 0 for no effect and ±100 for the full control effect; nearly all actives have a fitted effect of over 55% in size
p53ts 32C kill: qHTS Screen for Compounds that Selectively Target Cancer Cells with p53 Mutations: Cytotoxicity of p53ts Cells at the Permissive Temperature. H1299-p53A138V at 32C, ATP luminescence viability, 24 h. Potency, µM (titrated, usually from 46.1 µM), inactives show at the highest dose activity change, negative = cytotoxicity, hits mostly cytotoxic. 0.93% of 130,000 active;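 also: potency is read from the fitted curve at half-maximal effect; 0% = DMSO and -100% = full killing by reference compound; nearly all actives have a fitted effect of over 55% in size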
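H1299-p53 A138V cells (temperature-sensitive p53) exposed 24 h to up to 46 uM compound at 32C, where p53 is wild-type in conformation. Viability read as ATP luminescence and normalised to DMSO and 100 uM tamoxifen. AC50 fitted with the Hill equation.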
YjeE inh: qHTS Assay for Inhibitors of YjeE. tRNA threonylcarbamoyladenosine biosynthesis protein TsaE (Escherichia coli (strain …. purified YjeE enzyme, qHTS inhibition assay. Potency, µM. 0.05% of 71,000 active. AID 605, 2007
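Fluorescence polarization of a BODIPY Texas Red–ADP probe (2 uM) bound to purified YjeE (10 uM) was read after 15 min room-temperature incubation with compounds. Loss of polarization marks inhibitors; ADP serves as titrated control.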
ERK AVP inh: qHTS Assay for Inhibitors of the ERK Signaling Pathway using a Homogeneous Screening Assay. 0.99% of 72,000 active. HEK293-V1b, vasopressin-stimulated pERK AlphaScreen. Potency, µM (highest dose often 57.5 µM), for inactives: at the top dose activity, negative = inhibition, most hits filed as inhibitors; also: potency is read from the fitted curve at half-maximal effect; % is scaled to controls: 0 for no effect and ±100 for the full control effect; nearly all actives have a fitted effect of over 55% in size
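HEK293 cells stably expressing V1b receptor, seeded overnight in 1% FBS, were treated with compounds for 30 min at 37C, then stimulated 5 min with 25 nM vasopressin; phospho-ERK read by AlphaScreen SureFire after lysis.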
Tau filament bind: qHTS Assay for Tau Filament Binding; Microtubule-associated protein tau (Homo sapiens), P10636; recombinant tau filaments, thioflavin S fluorescence, 15 h; filaments grown with octadecylsulfate alongside compound; Potency, µM (top dose mostly 57.1 µM), for inactives: top-dose activity change, negative = inhibition; 2% of 71,000 active;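 also: potency is read from the fitted curve at half-maximal effect; % is scaled to controls: 0 for no effect and ±100 for the full control effect; actives lower thioflavin S fluorescence by blocking filaments or displacing dye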
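Thioflavine S fluorescence (ex 450, em 510 nm) reports filaments formed from 1 uM human tau plus 30 uM ODS over 15 h at 37 C (10 mM HEPES pH 7.4, 100 mM NaCl, 5 mM DTT); compounds displacing dye or blocking filaments lower signal.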
Pol III holo inh: qHTS Assay for Inhibitors of DNA Polymerase III Holoenzyme System. reconstituted DNA polymerase III holoenzyme replication, biochemical. Potency, µM (highest dose often 57.1 µM), without a hit: at the highest dose activity change, negative = inhibition. 0.25% of 71,000 active. AID 603, 2007; also: potency is read from the fitted curve at half-maximal effect; % is scaled to controls: 0 for no effect and ±100 for the full control effect
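Reconstituted *E. coli* holoenzyme (0.35 nM Pol III, 1 nM beta, 154 nM SSB, 2 nM primase) was preincubated with compound for 15 min at RT. Synthesis on 1.4 nM ssM13Gori ran 35 min, then was stopped with PicoGreen/EDTA and read as dsDNA fluorescence.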
An asterisk follows results filed as active; i = inactive; ? = inconclusive; nt = no result shown; [ ] = dose if it differs, or a comment. In the library only some 3.2% were active in any assay of this set; here they are far more common. Calls follow the shape of the dose curve; as a rule, active = well fitted curve in the direction sought with a large enough effect; inconclusive = small, poorly fitted or top-dose-only effect, or another doubt; inactive = no such curve, though single readings can be large; an effect the other way counts as inactive or inconclusive.

SMILES | p53ts 39C kill | p53ts 32C kill | YjeE inh | ERK AVP inh | Tau filament bind | Pol III holo inh
Cc1nn(-c2ccccc2)c2c1C(c1ccncc1)C(C#N)=C(N)O2 (stereo not given) | -3% | -1% | nt | nt | nt | nt
COc1ccc(-c2nc3nc(C)cc(Nc4cccc(C(F)(F)F)c4)n3n2)cc1 | -19% | 10% | nt | nt | nt | nt
O=C(Cc1ccccc1)Nc1cccc(N2CCCC2)c1 | 10% | 4% | i | -23% | 25µM* | 7%
COc1ccccc1Cn1c(-c2ccco2)nc2nc3ccccc3nc21 | -13% | -9% | i | -18% | 16µM* | -6%
O=C(c1cnn2c(C(F)(F)F)cc(-c3ccco3)nc12)N1CCCCCC1 | 3% | -11% | i | 9% | ? | -4%
Cc1ccc(NC(=O)C2CCCN(c3ncnc4onc(C)c34)C2)c(Cl)c1 (stereo not given) | -16% | -18% | nt | nt | nt | nt
C=CCC1C=CC(Oc2ccc(OC)cc2)C(CO)O1 (stereo not given) | -3%[9.22 µM] | -6%[9.22 µM] | nt | -4%[11.5 µM] | nt | nt
CCc1ccc2c(c1)c(=O)c(C(=O)c1ccccc1)cn2CC(=O)Nc1ccc(C)c(Cl)c1 | 16µM* | -22% | nt | nt | nt | nt
COc1cccc(-c2ccc3ncnc(NCc4ccc(OC)cc4OC)c3c2)c1 | -3% | 1% | i | -14% | 455% | 7%
N#CCCn1c(=O)c(-c2cc(F)cc(F)c2)nc2cnc(Oc3cccc(Cl)c3)nc21 | -3% | -5% | i | ? | 6% | 3%
CSc1ccc2c(c1)C(N1CCN(C)CC1)Cc1ccccc1S2 (stereo not given) | ? | -9% | nt | -10% | nt | nt
Cc1ccc(CN(Cc2ccco2)C(=O)c2ccc(Cl)cc2)o1 | -23% | -2% | nt | nt | nt | nt
CCOc1ccc(OCc2cccc(C(=O)N3CCOCC3)c2)cc1 | 13µM* | 10µM* | i | -7% | 0% | -1%
CCN1C(=O)CC(N2CCN(c3ccc(C(=O)c4ccccc4)cc3)CC2)C1=O (stereo not given) | -17% | -22% | i | 16µM* | -3% | -2%
COCCn1c(=O)cnc2cnc(N3CCNCC3)nc21 | 3% | -2% | i | -18% | 9% | -4%
COc1ccc(OC)c(NC(=O)c2cc(-c3cc(Cl)ccc3O)n[nH]2)c1 | -22% | -11% | i | 25µM* | 226% | -7%
COC(=O)C1=C(C)NC(C)=C([N+](=O)[O-])[C@H]1c1ccccc1C(F)(F)F | 12% | 14% | i | 4% | 32µM* | 2%
Cc1nc2ccc(NC(=O)Cc3ccc4c(c3)OCCO4)cc2s1 | 0% | nt | nt | nt | nt | nt
Cc1ccc(C)c(CS(=O)(=O)c2cn(CC(=O)N(C(C)C)C(C)C)c3ccccc23)c1 | -26% | -8% | nt | nt | nt | nt
Oc1ccccc1-c1nc(NCC2CCCO2)c2ccccc2n1 (stereo not given) | -12% | -2% | i | 32µM* | -5% | 4%
Cc1ccc(CNC(=O)C(=O)NCC(c2cccnc2)N2CCN(c3ccccc3F)CC2)cc1 (stereo not given) | -18% | ? | nt | nt | nt | nt
CN1CCc2c(sc3c2c(=O)n(-c2ccccc2)c2nnc(SCc4ccccc4F)n32)C1 | 21% | 2% | i | -9% | 13µM* | -1%
CC(=O)Nc1nc(-c2ccccc2)nc(-c2ccccc2OC(C)=O)n1 | -16% | -24% | i | ? | 1.3µM* | -8%
COC(=O)C1=C(C)Nc2ccc(C)cc2S1 | -6% | -1% | i | ? | 20µM* | -3%
COC(=O)c1ccc2c(c1)SC1=C(CCCC1=O)N2 | -12% | -16% | i | ? | 16µM* | -2%
CCc1nnc(NC(=O)c2nc(S(=O)(=O)Cc3cccc(C)c3)ncc2Cl)s1 | 5µM* | ? | nt | nt | nt | nt
Cc1ccccc1N1C(=O)C(Cl)=C(N2CCCCCC2)C1=O | -7% | -1% | i | 55% | 13µM* | -2%

Bioassay records (PubChem BioAssay)
